Compound activity deposited in PubChem by Broad Institute.
Rows were chosen to be rich in hits. Some 3.4% of all compounds tested hit in one or more screens of this group.
SIRT5 inh: blocks human SIRT5 desuccinylation of peptide; Q9NXA8; AID 652115; 330,000 compounds, 1.1% hits; inhibition, % at 15 µM; Purified SirT5, succinyl-peptide AMC, trypsin-coupled fluorescence; in the data active means inhibition above about 15%; inconclusive means no clear call, values can overlap the other calls
Target sequence (Q9NXA8 whole entry, looked up): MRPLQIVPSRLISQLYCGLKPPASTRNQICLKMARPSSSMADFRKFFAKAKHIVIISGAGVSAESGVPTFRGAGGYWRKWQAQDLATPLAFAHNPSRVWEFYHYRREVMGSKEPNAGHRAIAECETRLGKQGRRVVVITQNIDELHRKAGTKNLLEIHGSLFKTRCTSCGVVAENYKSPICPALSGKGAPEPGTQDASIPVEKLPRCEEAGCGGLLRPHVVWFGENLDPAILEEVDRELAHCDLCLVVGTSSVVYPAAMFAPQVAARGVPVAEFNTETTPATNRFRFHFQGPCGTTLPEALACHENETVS
PAX8 reporter: lowers PAX8-driven luciferase in RMG-I cells; inhibition, % at 12.6 µM; 360,000 compounds, 1.2% hits; AID 652154; RMG-I TPO-luciferase reporter, SteadyGlo, 24 h;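 active means mean replicate inhibition at least 60% with every replicate also reaching 60%; inconclusive means only one of the two criteria is met; inactive means mean below 60% and not all replicates reaching 60%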;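 further: luciferase light reporting Pax8 driven TPO promoter activity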
LGR2 inh: blocks bursicon-induced cAMP signaling via Drosophila LGR2; HEK293 LGR2, CRE-luciferase, bursicon-stimulated, 4 h; inhibition, % at 9.99 µM; 380,000 compounds, 0.35% hits; AID 720647;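 active means drop in luminescence signal, shown as inhibition above about 50% in the replicate tests, limit read from the data, passing the limit was not always enough; inconclusive means probably only some replicates passing the limit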;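 further: agonist challenge used bursicon conditioned medium at about half maximal strength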
rRNA inh HTS: inhibits bacterial ribosomal RNA function over humanized ribosomes. E. coli WT GFP vs humanized-ribosome RFP mutants, fluorescence, 24 h; active compounds read low; DMSO median 0, no signal -100. GFP signal change (wild-type ribosome), % (test concentration not listed). 350,000 compounds, 1.6% hits. AID 720706;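 active means significant combined selectivity score with lowered wild-type GFP, culture density cut under 30%, mutant RFP and density less affected; inactive means any of these conditions unmet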
EWS-Fli inh: inhibitors of EWS/Fli oncoprotein transcriptional activity; A673 NR0B1-luciferase reporter, viability-normalised; inhibition, % at 12.6 µM; 350,000 compounds, 0.67% hits; AID 651661;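 active means mean inhibition of at least 50% after viability correction, with every replicate also passing that limit; inconclusive means mean reaches 50% but only one of two replicates passes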;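 further: firefly luciferase signal divided by Alamar Blue viability fluorescence both relative to DMSO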
PGC1a acetyl inh: PGC1a acetylation modulation, inhibitor mode | inhibition, % at 15.6 µM | 350,000 compounds, 0.17% hits | U2OS PGC1a acetylation, AlphaScreen anti-acetyl-lysine; with virally co-expressed GCN5 acetyltransferase | AID 651687;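 active means every replicate shows inhibition of at least 40%; inconclusive means mean inhibition at least 40% but some replicate below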
DNA binder FP: binds DNA displacing acridine orange. AC35, µM (series often up to 68 µM). salmon sperm DNA acridine orange fluorescence polarization. shares compounds with EWS-Fli inh. 640 compounds, 2% hits;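 active means fitted curve reaches a 35% signal fall AC35 below twice the sample's top valid tested dose, actives reach about 48 µM in these data; inactive means the rest, including activity in the rising direction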;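 further: lower polarization ratio signals compound binding to DNA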
Large screens that a line does not name were inactive (follow-up assays come after a bar, where shown).

CCCC#Cc1ccc2c(c1)O[C@H](CN(C)C(=O)CN(C)C)[C@@H](C)CN([C@H](C)CO)S2(=O)=O	none (no result: SIRT5 inh)
COc1cccc(O)c1CN1CCC(C(=O)Nc2ccc(-c3cccc(C)c3)cc2)CC1	EWS-Fli inh 58 | DNA binder FP inactive
CCc1ccccc1NC(=O)Cn1nnc(-c2cccs2)n1	none (no result: SIRT5 inh, PAX8 reporter, LGR2 inh, rRNA inh HTS, EWS-Fli inh)
CC(C)(C)c1ccc(/C=N/Nc2ccc(C(=O)O)cc2)cc1	LGR2 inh 58.1, EWS-Fli inh 67.4 | DNA binder FP inactive
COc1cccc(NC2=C(C#N)C(=O)NC(c3cccc(OC)c3O)S2)c1 (centres undefined)	none
COCC(=O)Nc1ccc2c(c1)OC[C@H](C)N(Cc1ccccc1F)C[C@H](C)[C@H](OC)CN(C)C2=O	none (no result: EWS-Fli inh)
N#CC1C=Cc2c(ccc3ccccc23)N1C(=O)c1ccccc1 (centres undefined)	EWS-Fli inh 66 (no result: SIRT5 inh, PGC1a acetyl inh) | DNA binder FP inactive
CCCN1C(=O)/C(=C/c2nc3ccccc3c(=O)[nH]2)c2ccccc21	EWS-Fli inh 84 (no result: PGC1a acetyl inh) | DNA binder FP inactive
Cn1cnc2nc3n(c2c1=O)CCC3	none (no result: SIRT5 inh, PAX8 reporter, LGR2 inh, rRNA inh HTS, EWS-Fli inh)
C=C(C(=O)c1ccccc1)C(C(=C)C(=O)c1ccccc1)c1ccc(OC)cc1	PAX8 reporter 116.8, EWS-Fli inh 78.3 (no result: LGR2 inh, rRNA inh HTS) | DNA binder FP inactive
Nc1sc(-c2ccccc2)cc1-c1n[nH]c(=S)n1C1CCCCC1	EWS-Fli inh 59 (no result: LGR2 inh) | DNA binder FP inactive
C[C@@H]1CN([C@@H](C)CO)C(=O)c2cc(NS(=O)(=O)c3ccc(Cl)cc3)ccc2O[C@@H]1CN(C)Cc1ccc(C(=O)Nc2ccccc2N)cc1	EWS-Fli inh 53 (no result: PAX8 reporter) | DNA binder FP inactive
CN(C)c1cccc(C(=O)Nc2cccc(F)c2)c1	none (no result: SIRT5 inh, LGR2 inh, rRNA inh HTS, EWS-Fli inh)
Cc1ccc(N2C(=O)c3cccc4c(N)ccc(c34)C2=O)c2cccnc12	PAX8 reporter inconclusive, EWS-Fli inh 60 | DNA binder FP inactive
O=C(C[C@@H]1C[C@@H]2c3cc(NC(=O)c4cccnc4)ccc3O[C@@H]2[C@H](CO)O1)NCc1ccncc1	none (no result: PAX8 reporter)
CC1=NN(c2ccccc2)C(=O)/C1=C\C=C\c1ccccc1	EWS-Fli inh 64 | DNA binder FP inactive
CCN(CC)C(=O)CN1C(=O)C(=O)c2ccccc21	EWS-Fli inh 54 (no result: SIRT5 inh) | DNA binder FP inactive
CC(=O)Nc1cccc2c1O[C@@H](CN(C)S(C)(=O)=O)[C@@H](C)CN(C)C2=O	none (no result: SIRT5 inh, PAX8 reporter, LGR2 inh, EWS-Fli inh, PGC1a acetyl inh)
C=CCOc1ccccc1C(=O)/C=C1/C(=O)Nc2ccccc21	EWS-Fli inh 57.8 | DNA binder FP inactive
Cc1cc(C)n(CC(O)CN(c2ccccc2)S(=O)(=O)c2ccccc2)n1 (centres undefined)	none (no result: SIRT5 inh, PAX8 reporter, rRNA inh HTS, EWS-Fli inh)
O=C(C[C@H]1CC[C@@H](NC(=O)CCN2CCCCC2)[C@H](CO)O1)Nc1ccccc1	none
Cc1ccsc1C(=O)OCC(=O)c1cc(C)n(C)c1C	LGR2 inh 71, EWS-Fli inh 63 | DNA binder FP inactive
Cc1ccc(NC(=O)CCN2CCCCC2)cc1	EWS-Fli inh 66 | DNA binder FP inactive
O=C(/C=C/c1ccc(Cl)cc1Cl)N(Cc1ccc(Cl)cc1)C1CCS(=O)(=O)C1 (centres undefined)	EWS-Fli inh 70.3 (no result: PGC1a acetyl inh) | DNA binder FP inactive
O=C(COC(=O)c1ccc[nH]c1=O)Nc1ccc(N2CCCCC2)cc1	EWS-Fli inh 75 | DNA binder FP inactive
COc1cccc(CN2CC3(CCN(C(C)=O)CC3)c3c(n(C)c4cc(OC)ccc34)[C@@H]2CO)c1	none (no result: SIRT5 inh, PAX8 reporter, LGR2 inh, EWS-Fli inh, PGC1a acetyl inh)
CC(C)NC(=O)N(C)C[C@@H]1Oc2c(N)cccc2C(=O)N(C)C[C@@H]1C	none (no result: SIRT5 inh, PAX8 reporter, LGR2 inh, EWS-Fli inh, PGC1a acetyl inh)
C[C@@H]1CCCCO[C@H](CN(C)C(=O)Nc2cccc3ccccc23)[C@H](C)CN([C@@H](C)CO)C(=O)c2cc(NC(=O)c3ccccc3)ccc2O1	none
CCC(=O)N1CC(=O)N2[C@H](CO)[C@@H](c3ccc(C#Cc4cccc(OC)c4)cc3)[C@@H]2C1	none
Cc1ccc(C(=O)CN2C(=O)c3ccccc3S2(=O)=O)cc1	PAX8 reporter 71, LGR2 inh 95, EWS-Fli inh 77 | DNA binder FP inactive
C[C@H]1CCCCO[C@H](CN(C)Cc2ccc(C(F)(F)F)cc2)[C@@H](C)CN([C@@H](C)CO)C(=O)c2cc(NC(=O)Nc3ccccc3)ccc2O1	EWS-Fli inh 65 (no result: SIRT5 inh) | DNA binder FP inactive
COc1ccc(CCC(C)NCC2CCCCC2)cc1 (centres undefined)	EWS-Fli inh 90 | DNA binder FP inactive
CC(C)C(=O)Nc1ccc2c(c1)C(=O)N(C)[C@@H]1CC[C@H](CC(=O)N[C@@H](C)c3ccccc3)O[C@H]1CO2	none (no result: SIRT5 inh)
CCNC(=O)C[C@H]1CC[C@@H]2[C@H](COc3ccc(NC(=O)C4CCCCC4)cc3C(=O)N2C)O1	none
CO[C@H](CN(C)Cc1cc(F)ccc1F)[C@@H](C)CN([C@@H](C)CO)S(=O)(=O)c1ccc(F)cc1	none
CCn1c(C)cc(C(=O)CN2C(=O)c3ccccc3S2(=O)=O)c1C	LGR2 inh 72, EWS-Fli inh 78 (no result: PGC1a acetyl inh) | DNA binder FP inactive
Cc1cc(C(=O)NNC(=O)Nc2ccc(Cl)cc2)no1	none (no result: LGR2 inh, rRNA inh HTS)
COc1ccc(S(=O)(=O)N(C)C[C@H]2Oc3ccc(NC(=O)C4CC4)cc3CC(=O)N([C@H](C)CO)C[C@H]2C)cc1	none (no result: PAX8 reporter)
C=C1C(=O)[C@@]23[C@H](O)C[C@@H]4C(C)(C)CC[C@H](O)[C@@]4(C)[C@@H]2CC[C@@H]1[C@H]3O	PAX8 reporter 112, LGR2 inh 59, EWS-Fli inh 60 (no result: SIRT5 inh, PGC1a acetyl inh) | DNA binder FP inactive
C[C@@H]1CN([C@H](C)CO)C(=O)c2cc(NC(=O)c3ccccc3)ccc2O[C@@H](C)CCCCO[C@H]1CN(C)C(=O)Nc1cccc2ccccc12	EWS-Fli inh 69 | DNA binder FP inactive
CCN(CC)c1ccc(C2NC(=O)c3ccccc3N2)cc1 (centres undefined)	PAX8 reporter inconclusive, LGR2 inh 88, EWS-Fli inh 62 (no result: rRNA inh HTS) | DNA binder FP inactive
C[C@@H]1CN([C@H](C)CO)C(=O)c2cc(NS(=O)(=O)c3ccc(Cl)cc3)ccc2O[C@H]1CN(C)Cc1ccc(Oc2ccccc2)cc1	none (no result: PAX8 reporter)
Cc1ccc(S(=O)(=O)Nc2ccc3c(c2)C(=O)N([C@H](C)CO)C[C@H](C)[C@@H](CN(C)Cc2ccc(C(F)(F)F)cc2)OCCCC[C@H](C)O3)cc1	SIRT5 inh 21, PAX8 reporter 97, EWS-Fli inh 69 | DNA binder FP inactive
CCCCNC1=CC(=O)C(=O)c2ccccc21	PAX8 reporter inconclusive, EWS-Fli inh 54.4 (no result: PGC1a acetyl inh) | DNA binder FP inactive
C/C=C/c1ccc([C@@H]2[C@H](CO)N(C(C)=O)C23CN(C(=O)c2cnccn2)C3)cc1	none (no result: PAX8 reporter)
C[C@@H]1CN([C@H](C)CO)C(=O)c2cc(-c3ccc(C#N)cc3)cnc2O[C@H]1CN(C)C(=O)Nc1ccc(C(F)(F)F)cc1	none
C=C(C(=O)c1ccccc1)C(C)C(=C)C(=O)c1ccccc1	PAX8 reporter 97.5, EWS-Fli inh 72.6 (no result: LGR2 inh, rRNA inh HTS, PGC1a acetyl inh) | DNA binder FP inactive
COC(=O)C[C@@H]1CC[C@@H]2[C@H](COc3ccc(NC(=O)c4cc(F)cc(F)c4)cc3C(=O)N2C)O1	EWS-Fli inh 61 (no result: SIRT5 inh) | DNA binder FP inactive
COc1ccc2c3c(n(C)c2c1)[C@@H](CO)N(S(C)(=O)=O)CC31CN(C(=O)C2CCC2)C1	none (no result: PGC1a acetyl inh)
